PubChem BioAssay (NCATS)
Unmarked numbers belong to inactive results. Inconclusive results are not listed. Where a call stands in place of a potency, no number is given. Calls of active or inactive are those of the source. Unless noted, calls come from the whole dose curve; as a rule, active = well fitted cell-killing curve with a large enough effect; inconclusive = small, poorly fitted or top-dose-only effect; inactive = flat fitted curve, though single readings scatter.

What was measured:
[1] = Cell Viability - LYMP2-025 (AID 976); note: series mostly up to about 92 µM
Procedure, shortened: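 Luminescent ATP readout after 24 hr treatment of a human lymphoblastoid line (LYMP2-025, 2500 cells/well, 37 C). Reagent developed 30 min at room temperature; AC50 fitted with the Hill equation.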

[2] = Cell Viability - LYMP2-002 (AID 977);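 note: compound exposure lasted 24 h at 37 °C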; note: potency is the fitted concentration of half-maximal effect
Procedure, shortened: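 Human lymphoblastoid cells (2500/well) in complete medium were preincubated 5 hr at 37 C, then exposed to compounds for 24 hr at 37 C. Intracellular ATP was read by CellTiter-Glo luminescence; AC50 came from Hill-equation concentration-response fits.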

[3] = Cell Viability - LYMP2-006 (AID 978); note: nearly all actives have a fitted effect of over 60% in size; note: potency is the fitted concentration of half-maximal effect
Procedure, shortened: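 Human lymphoblastoid cells (LYMP2-006), 2500/well in complete medium, were treated with compound for 24 hr at 37 C. Cellular ATP was read by CellTiter-Glo luminescence after 30 min, and AC50 values came from Hill-equation fits of concentration-response data.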

[4] = Cell Viability - LYMP2-007 (AID 979);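 note: cells exposed to compound for 24 h before reading; nearly all actives have a fitted effect of over 60% in size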; note: potency is the fitted concentration of half-maximal effect
Procedure, shortened: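 Measured via luciferase-based ATP quantitation: lymphoblastoid cells, 24 hr compound exposure at 37 C, AC50 from Hill fits.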

[5] = Cell Viability - LYMP2-008 (AID 980); note: nearly all actives have a fitted effect of over 60% in size; note: potency is the fitted concentration of half-maximal effect
Procedure, shortened: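 Measured: ATP-dependent luminescence, proportional to viable cell number, in human lymphoblastoid cells treated 24 hr with compound in complete culture medium. Values are AC50s from Hill-equation modelling of qHTS titrations.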

[6] = Cell Viability - LYMP2-010 (AID 981); note: nearly all actives have a fitted effect of over 55% in size; note: potency is the fitted concentration of half-maximal effect
Procedure, shortened: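 This 24 hr viability screen uses LYMP2-010 lymphoblastoid cells, quantifies ATP via luciferase luminescence, and derives AC50 from Hill fits of qHTS concentration-response data.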

[7] = Cell Viability - LYMP2-012 (AID 982);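 note: cellular ATP by luciferase luminescence where a drop means cytotoxicity; cells exposed to compound for one day before reading; nearly all actives have a fitted effect of over 55% in size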; note: potency is the fitted concentration of half-maximal effect
[8] = Cell Viability - LYMP2-014 (AID 983); note: nearly all actives have a fitted effect of over 50% in size; note: potency is the fitted concentration of half-maximal effect
Procedure, shortened: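 Quantitative HTS in lymphoblastoid cells: 24 hr compound exposure, then CellTiter-Glo ATP luminescence. Positive control was tetraoctylammonium bromide, 6.4pM to 92 uM.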

[9] = Cell Viability - LYMP2-016 (AID 984); note: nearly all actives have a fitted effect of over 55% in size; note: potency is the fitted concentration of half-maximal effect
Procedure, shortened: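 Human lymphoblastoid LYMP2-016 cells, 2500 per well, treated with compounds for 24 h at 37 C. Viability read as intracellular ATP by CellTiter-Glo luminescence after 30 min at room temperature; AC50 from Hill fits of concentration-response.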

[10] = Cell Viability - LYMP2-018 (AID 985); note: nearly all actives have a fitted effect of over 50% in size; note: potency is the fitted concentration of half-maximal effect
Procedure, shortened: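 In this qHTS viability assay, cells are treated for 24 hr and cellular ATP is quantified by luciferase-based luminescence, with tetraoctylammonium bromide as positive control.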

[11] = Cell Viability - LYMP2-020 (AID 986); note: nearly all actives have a fitted effect of over 55% in size; note: potency is the fitted concentration of half-maximal effect
Procedure, shortened: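 Cells at 2500 per well receive a 24 hr compound exposure at 37 C. Viability is measured as ATP-dependent luciferase luminescence, with AC50 modeled from qHTS concentration-response curves.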

[12] = Cell Viability - LYMP2-022 (AID 987); note: nearly all actives have a fitted effect of over 55% in size; note: potency is the fitted concentration of half-maximal effect
Procedure, shortened: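 In this qHTS cytotoxicity screen, compound titrations were incubated 24 hr at 37 C with human lymphoblastoid cells in complete medium. Luciferase-based ATP luminescence provided the viability signal.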

[13] = Cell Viability - LYMP2-024 (AID 988); note: nearly all actives have a fitted effect of over 60% in size; note: potency is the fitted concentration of half-maximal effect
Procedure, shortened: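 Cells at 2500 per well received compound for 24 hr after a 5 hr settling period. Viability was scored by CellTiter-Glo luminescence, with AC50 from Hill fits.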

[14] = Cell Viability - LYMP2-026 (AID 989); note: nearly all actives have a fitted effect of over 50% in size
Procedure, shortened: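 Acute toxicity screen in complete culture medium, with 24 hr compound exposure at 37 C. Viability read as cellular ATP via luciferase reaction, with tetraoctylammonium bromide (6.4pM to 92 uM) as positive control.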

[15] = Cell Viability - LYMP1-002 - Assay at 24 hr (AID 993); note: potency is the fitted concentration of half-maximal effect
Procedure, shortened: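 Viability was judged from intracellular ATP using a luciferase read-out, following a 24-hour compound incubation at 37 C of lymphoblastoid cells seeded at 2500 per well. Concentration-response data were fitted to the Hill equation for AC50.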

[16] = Cell Viability - LYMP1-002 - Assay at 40 hr (AID 994); note: nearly all actives have a fitted effect of over 60% in size; note: potency is the fitted concentration of half-maximal effect
Procedure, shortened: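 Concentration-dependent ATP loss after 40 hr treatment at 37 C defined toxicity; AC50 values were obtained by fitting the standard Hill equation.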

[17] = qHTS Assay for Identification of Small Molecule Inducers of Hypoxia Response (AID 2120; active = well fitted curve in the direction sought with a large enough effect in the signal ratio, with a control signal flat, not every such curve was filed as active; the % refers to the signal ratio)
Procedure, shortened: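 HRE-bla ME-180, 2500 cells/well, 0.5% dialyzed FBS medium; cpd titration, 17 h 37 degrees C; CCF4 2.5 h RT; Ex 405, Em 460/530 ratio -> %Activity, AC50.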

Compound	Potency [1]	Potency [2]	Potency [3]	Potency [4]	Potency [5]	Potency [6]	Potency [7]	Potency [8]	Potency [9]	Potency [10]	Potency [11]	Potency [12]	Potency [13]	outcome [14]	Potency [15]	Potency [16]	outcome [17]
CC(=O)c1ccccn1	inactive	inactive	inactive	inactive	inactive	inactive	inactive	inactive	inactive	inactive	inactive	inactive	inactive	inactive	inactive	inactive	inactive
CC(O)CC(C)O (configuration not stated)	inactive	inactive	inactive	inactive	inactive	inactive	inactive	inactive	inactive	inactive	inactive	–	inactive	inactive	inactive	–	inactive
C=CCCCCCCC=C	inactive	inactive	inactive	inactive	inactive	inactive	inactive	inactive	inactive	inactive	inactive	inactive	inactive	inactive	inactive	inactive	inactive
COCCOC(=O)c1ccccc1C(=O)OCCOC	inactive	inactive	inactive	inactive	inactive	inactive	inactive	inactive	inactive	–	inactive	inactive	inactive	inactive	–	inactive	inactive
CC(C)C(C)C	inactive	inactive	inactive	inactive	inactive	inactive	inactive	inactive	inactive	inactive	inactive	inactive	–	inactive	inactive	inactive	inactive
O=C(O)c1ccc(C(=O)O)cc1	inactive	inactive	inactive	inactive	inactive	inactive	inactive	inactive	inactive	inactive	inactive	–	–	inactive	inactive	inactive	inactive
N#CCc1ccccc1[N+](=O)[O-]	inactive	inactive	inactive	inactive	inactive	inactive	inactive	inactive	inactive	inactive	inactive	–	inactive	inactive	inactive	inactive	inactive
O=C1OC(=O)c2c(Br)c(Br)c(Br)c(Br)c21	inactive	inactive	inactive	inactive	inactive	inactive	inactive	inactive	–	inactive	inactive	inactive	inactive	inactive	inactive	inactive	inactive
O=[N+]([O-])c1ccc(Cl)cc1Cl	inactive	inactive	inactive	inactive	inactive	inactive	inactive	–	inactive	inactive	inactive	inactive	inactive	inactive	inactive	inactive	inactive
c1ccc(Nc2ccccc2)cc1	inactive	inactive	inactive	inactive	inactive	inactive	inactive	inactive	inactive	inactive	inactive	inactive	inactive	inactive	inactive	inactive	inactive
NCCCCCCN	inactive	inactive	inactive	inactive	inactive	inactive	inactive	inactive	inactive	inactive	inactive	–	inactive	inactive	–	–	inactive
Nc1ccccc1[N+](=O)[O-]	inactive	inactive	inactive	inactive	inactive	inactive	inactive	inactive	inactive	inactive	inactive	inactive	inactive	inactive	–	inactive	inactive
FB(F)F	inactive	inactive	inactive	inactive	inactive	inactive	inactive	inactive	inactive	–	inactive	inactive	inactive	inactive	inactive	inactive	inactive
Cc1cccc(C)c1[N+](=O)[O-]	inactive	inactive	inactive	inactive	inactive	inactive	inactive	–	inactive	inactive	inactive	inactive	inactive	inactive	inactive	inactive	inactive
O=C(O)c1c(Cl)cccc1Cl	inactive	inactive	inactive	inactive	inactive	inactive	inactive	inactive	inactive	inactive	inactive	inactive	–	inactive	inactive	inactive	inactive
Cc1ccc(C)c(O)c1	inactive	inactive	inactive	inactive	inactive	inactive	inactive	–	inactive	inactive	inactive	inactive	inactive	inactive	inactive	inactive	inactive
O=C(O)c1cccc([N+](=O)[O-])c1	inactive	inactive	inactive	inactive	inactive	inactive	inactive	inactive	–	inactive	inactive	inactive	inactive	inactive	inactive	inactive	inactive
O=[N+]([O-])c1c(Cl)cc(Cl)cc1Cl	inactive	inactive	inactive	inactive	inactive	inactive	inactive	inactive	inactive	inactive	inactive	–	inactive	inactive	inactive	inactive	inactive
C1CCOC1	inactive	inactive	inactive	inactive	inactive	inactive	inactive	inactive	inactive	inactive	inactive	inactive	inactive	inactive	inactive	inactive	inactive
c1ccc2n[nH]nc2c1	inactive	inactive	inactive	inactive	inactive	inactive	inactive	inactive	–	inactive	inactive	inactive	inactive	inactive	inactive	inactive	inactive
[O-]/[N+](=N\O)c1ccccc1	inactive	inactive	inactive	–	inactive	inactive	inactive	inactive	inactive	inactive	inactive	inactive	inactive	inactive	inactive	inactive	inactive
Cc1ccc(C(=O)O)cc1	inactive	inactive	inactive	inactive	inactive	inactive	inactive	–	–	inactive	inactive	inactive	inactive	inactive	inactive	inactive	inactive
CC1=C(/C=C/C(C)=C/C=C/C(C)=C\C=O)C(C)(C)CCC1	–	50.1 µM (active)	50.1 µM (active)	50.1 µM (active)	50.1 µM (active)	39.8 µM (active)	–	63.1 µM (active)	–	50.1 µM (active)	–	–	31.6 µM (active)	–	63.1 µM (active)	50.1 µM (active)	inactive
CC(C)(C)OC=O	inactive	inactive	inactive	inactive	inactive	–	–	–	–	–	–	–	–	–	inactive	inactive	inactive
CCCCC/C=C/C=C/C=O	–	50.1 µM (active)	50.1 µM (active)	39.8 µM (active)	39.8 µM (active)	39.8 µM (active)	50.1 µM (active)	–	50.1 µM (active)	79.4 µM (active)	39.8 µM (active)	50.1 µM (active)	–	–	inactive	inactive	inactive
